We go through 16 compounds from PubChem BioAssay (NCATS).

Assay [1] in a line: qHTS to identify inhibitors of the type 1 interferon - major histocompatibility complex class I in skeletal muscle: primary screen against the NCATS LOPAC collection (AID 1347405).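 Further: human myoblasts with HiBiT tag on endogenous HLA-B stimulated by IFN-beta; lytic HiBiT luminescence reporting HLA-B protein level.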 Further: potency means the concentration at half of the fitted maximal effect. The method, boiled down: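 HLA-B HiBiT myoblasts, IFN-b 4 ng/ml, dexamethasone-free medium; compounds 7-pt 1:4.3 titration, top 46 uM final; 24 h at 37 C; Nano-Glo HiBiT lytic reagent, 10 min RT, luminescence.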

A short description of assay [2]: qHTS for inhibitors of adenylyl cyclases using a fission yeast platform: a pilot screen against the NCATS LOPAC library (AID 1347410). The method, boiled down: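 Read-out: fbp1-GFP fluorescence by laser scanning cytometry (488 nm laser), a gain of signal when AC/cAMP-PKA signalling is inhibited. Strain CHP2027 expressing AC9, GNAS and PDE4D2; compounds at up to 57 µM; 18 h, 30C.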
(Quantitative high-throughput screening tests each substance at several concentrations.)

Assay [3] is described as follows: Validation qHTS assay for inhibitors of Activation Induced Cytidine Deaminase (AID): UDG Counterscreen signal (AID 1347427). In outline: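 Fluorescence at 560 nm excitation, 665 nm emission reports UDG signal after 250 mM NaOH (2x) addition and 30 min. Enzymes (AID 1 uM, UDG 2 U/mL, at 4/3x) preincubated 10 min with compound, then 4 h with 4x 250 nM DJC20/DJC23 substrate at room temperature.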

A short description of assay [4]: Primary qHTS for inhibitors of La Crosse Virus (LACV) - induced cell death in SH-SY5Y cells (AID 1508616).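 Further: top concentration of the series differs between compounds; higher means more rescue of cells from virus-induced death.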 In outline: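 Cytopathicity rescue screen: compounds pinned onto SH-SY5Y cells, which are then infected with LACV (MOI 0.01) and held 6 days at 37C. Percent activity is scaled between infected DMSO control and uninfected DMSO control.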
Assay [5] concerns the target Calcium and integrin-binding protein 1 (Homo sapiens) (UniProt Q99828). The experiment in a line: Validation qHTS for Identification of Calcium Integrin Binding protein 1 (CIB1) Competitor (AID 1508618). The method, boiled down: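 CIB1-GST (1 uM final) in 5 mM HEPES pH 7.4, 125 mM NaCl, 5 mM CaCl2, 0.01% Tween20 was preincubated 15 min at room temperature with compound (up to 114 uM), then FITC-alphaIIb peptide (100 nM) added for 15 min; fluorescence polarization read.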

Assay [6] in a line: Primary qHTS for small molecule stabilizers of the endoplasmic reticulum resident proteome: Secreted ER Calcium Modulated Protein (SERCaMP) assay (AID 1508630). The method, boiled down: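 The SH-SY5Y reporter protocol was run at 3 concentrations up to 38.3 uM (primary) or 11 concentrations (follow-up): 16 h compound, 100 nM thapsigargin for 4 h, then extracellular luciferase luminescence.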

For a further assay, the target named is Papain (Carica papaya) (UniProt P00784). The assay can be described thus: Primary qHTS assay for inhibitors of the protease papain (AID 1645873).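 Further: papain turnover of Z-FR-AMC read as the AMC fluorescence gain over 10 min; series mostly up to about 50 µM.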
Chain of Papain (Carica papaya) (P00784 whole entry, looked up): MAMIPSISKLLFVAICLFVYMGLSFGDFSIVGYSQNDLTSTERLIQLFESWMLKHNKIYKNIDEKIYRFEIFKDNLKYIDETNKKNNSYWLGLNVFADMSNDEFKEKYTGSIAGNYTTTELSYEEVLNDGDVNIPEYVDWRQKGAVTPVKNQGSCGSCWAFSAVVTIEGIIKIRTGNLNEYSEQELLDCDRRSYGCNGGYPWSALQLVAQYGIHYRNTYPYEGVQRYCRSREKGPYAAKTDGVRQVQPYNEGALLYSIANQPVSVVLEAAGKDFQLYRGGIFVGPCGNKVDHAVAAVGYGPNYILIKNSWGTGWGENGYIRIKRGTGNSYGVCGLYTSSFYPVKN
For assay [7], the target named is Single-stranded DNA cytosine deaminase (Homo sapiens) (UniProt Q9GZX7). The experiment in a line: Validation qHTS assay for inhibitors of Activation Induced Cytidine Deaminase (AID): AID signal (AID 1347429). The method, boiled down: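 AID+UDG coupled FRET deamination; cpds up to 114 uM final; DJC20/DJC23 substrate, 4 hr RT; NaOH stop, 30 min RT; read Ex 540/Em 590.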
Chain of Single-stranded DNA cytosine deaminase (Homo sapiens) (Q9GZX7 whole entry, looked up): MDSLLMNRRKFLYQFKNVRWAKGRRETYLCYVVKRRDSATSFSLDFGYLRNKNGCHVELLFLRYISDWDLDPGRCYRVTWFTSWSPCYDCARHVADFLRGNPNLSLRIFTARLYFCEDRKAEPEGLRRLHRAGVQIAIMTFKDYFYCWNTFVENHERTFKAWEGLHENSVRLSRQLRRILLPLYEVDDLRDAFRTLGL

Assay [8] has as its target Calcium and integrin-binding protein 1 (Homo sapiens) (UniProt Q99828). The experiment in a line: Primary qHTS for Identification of Calcium Integrin Binding Protein 1 (CIB1) Competitor (AID 1508620).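 Further: GST tagged CIB1 binding a fluorescein labelled alphaIIb integrin peptide tracer; top concentration of the series differs between compounds.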 The method, boiled down:
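Fluorescence polarization competition: CIB1-GST (1 uM final) preincubated with compound 15 min at room temperature, then FITC-labeled alphaIIb peptide (100 nM final) added for another 15 min. Polarization read at Ex 480/Em 540.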

SMILES strings stand for the structures. A number with no mark means an inactive call. Inconclusive results are not listed. Activity calls are given as the source filed them. The call rests on the fitted dose curve; in most records, active means well fitted curve in the direction sought with a large enough effect; inconclusive means small, poorly fitted or top-dose-only effect, or another doubt; inactive means no such curve, though single readings can be large; an effect the other way counts as inactive or inconclusive.

Chain of Calcium and integrin-binding protein 1 (Homo sapiens) (Q99828 whole entry, looked up): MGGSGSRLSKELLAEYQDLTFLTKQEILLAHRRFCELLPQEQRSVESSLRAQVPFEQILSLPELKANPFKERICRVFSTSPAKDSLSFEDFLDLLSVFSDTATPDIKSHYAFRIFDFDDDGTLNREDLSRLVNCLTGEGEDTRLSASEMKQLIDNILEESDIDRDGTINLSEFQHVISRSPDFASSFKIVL

Take `CN(C)CCCc1cc(C(=O)Nc2ccc(-c3ccncc3)cc2)ccc1O`: the Potency entry (in assay [1]; in [3]; in assay [4]; in assay [5]; in [6]; in the assay with Papain (Carica papaya)) was “inactive” throughout. Moreover, in assay [2], the compound was called inactive.
With `COc1cc(C(O)CO)ccc1O` (stereo not drawn), the Potency result (in assay [1]; in assay [3]; in assay [4]; in [5]; in assay [6]; with Papain (Carica papaya)) was “inactive” each time. In assay [2], the outcome was inactive.
`C=C1C[C@@]23CC[C@H]4[C@@](C)(CCC[C@@]4(C)C(=O)O)[C@@H]2CC[C@]1(O)C3`: the Potency entry (in assay [1]; in [3]; in assay [4]; in assay [5]; with Papain (Carica papaya)) was “inactive” in each case. Besides, the call in [2] was inactive.
As for `CCCCS(=N)(=O)CC[C@H](N)C(=O)O` (stereo partly drawn), the Potency entry (in [1]; in [3]; in the assay with Papain (Carica papaya)) was “inactive” each time. Besides, in assay [2], the call was inactive.
As to `O=C(O)c1ccccc1Nc1cccc(OCc2ccc3ccccc3n2)c1`, the Potency entry (in assay [1]; in assay [3]; in [4]; in assay [6]; with Papain (Carica papaya)) was “inactive” in each case. Moreover, the outcome in [2] was inactive.
As for `O=c1[nH]c2cc(Cl)ccc2c(O)c1-c1ccc(Oc2ccccc2)cc1`, the Potency in [1] is 8.91 µM (active). The result in assay [2] was inactive. Besides, the Potency result (in assay [3]; in assay [4]; in [5]; with Papain (Carica papaya)) was “inactive” throughout.
On to `C/C(=C\c1ccc(C(=O)O)cc1)c1ccc2c(c1)C(C)(C)CCC2(C)C`, for which the Potency entry in assay [1], in assay [3], in assay [4] and in [6] was “inactive” throughout. Besides, the result in assay [2] was inactive.
`CNc1ncnc2c1ncn2[C@H]1C[C@H](OP(=O)(O)O)[C@@H](COP(=O)(O)O)O1`: the Potency entry (in assay [1]; in assay [3]; in assay [4]; in assay [5]; in the assay with Papain (Carica papaya)) was “inactive” each time. For the same compound, in assay [2], the result was inactive.
In the case of `Brc1c(Br)c(Br)c2[nH]cnc2c1Br`, the Potency in assay [1] is 12.6 µM (active). For the same compound, the result in [2] was inactive. The Potency entry (in assay [3]; in assay [4]; in [5]; with Papain (Carica papaya)) was “inactive” in each case.
For the compound `O=c1[nH]c2ccccc2c2ccccc12`, the outcome in [2] was inactive. In addition, the Potency entry (in assay [3]; in assay [7]; in assay [4]; in [5]; in [6]; in the assay with Papain (Carica papaya)) was “inactive” in each case.
Take `Nc1ncnc2c1c(-c1ccc(Oc3ccccc3)cc1)cn2C1CCCC1`: the call in assay [2] and in assay [8] was inactive. For the same compound, the Potency result (in assay [3]; in assay [7]; in assay [4]; in assay [5]; in assay [6]; with Papain (Carica papaya)) was “inactive” throughout.
On to `COc1ccc(C(=O)NCc2cccnc2)cc1C(=O)NCc1cccnc1`, for which the Potency result (in assay [1]; in [3]; in assay [5]; in assay [6]; with Papain (Carica papaya)) was “inactive” each time. The call in assay [2] was inactive.
On to `NC(=O)CNCCC(c1ccccc1)c1ccccc1`, for which the Potency entry (in assay [1]; in [3]; in [5]; in [6]; with Papain (Carica papaya)) was “inactive” in each case. The compound was classed as inactive in assay [2].
`NOCC(=O)O`: the Potency result (in [1]; in [3]; in assay [6]; with Papain (Carica papaya)) was “inactive” in each case. Further, in [2], the call was inactive.
Take `CC[N+](CC)(CC)CC(=O)Nc1c(C)cccc1C`: the Potency result (in assay [1]; in assay [3]; in assay [4]; in assay [5]; in assay [6]; with Papain (Carica papaya)) was “inactive” each time. Moreover, the compound was classed as inactive in assay [2].
Consider `O=c1[nH]c(=S)[nH]c(-c2ccccc2)c1Cc1c(O)ccc2ccccc12`, for which the compound was classed as inactive in [2]. Also, the Potency entry in assay [3], in assay [7], in [4], in assay [5] and in assay [6] was “inactive” throughout.
